Source: PubChem BioAssay (National Center for Advancing Translational Sciences (NCATS))
Most compounds without a hit are left out; they make up all but 19% or so of the library.
IL1B secr inh = qHTS for Inhibitors of Inflammasome Signaling: IL-1-beta AlphaLISA Primary Screen. THP-1 LPS/ATP IL-1B secretion, AlphaLISA, 16 h; hits give low values. activity change, % at 57.5 µM. actives 4.7% (n = 360,000). AID 743279, 2014; in the data active = activity change below about -50%; inconclusive = mostly about -30% to -49%
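Secreted IL-1B measured by AlphaLISA bead assay after 16 h compound exposure of THP-1 cells; compounds (final up to 57.5 uM) added 1 h before LPS (250 ng/mL) and ATP (1.25 mM) stimulation; lower signal means less secretion.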
HT1080 IDH1KD tx = qHTS for induction of synthetic lethality in tumor cells producing 2HG: qHTS for the HT-1080-IDH1KD cell line; actives 2% (n = 360,000); HT-1080 IDH1 knockdown viability, ATP luminescence, 48 h; Potency, µM (doses to about 46.1 µM), without a hit: top-dose activity, negative = toxicity, most hits filed as cytotoxic;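 also: potency is read from the fitted curve at half-maximal effect; 0% = DMSO wells and -100% = cell-free medium wells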
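Luminescent ATP read-out (CellTiter-Glo, 10 min at room temperature) after 48 h compound exposure at 37 °C gave viability of IDH1-knockdown HT-1080 cells. Activity was normalised to DMSO and cell-free wells, then fitted as concentration-response curves.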
TDP1 cell CPT = qHTS for Inhibitors of human tyrosyl-DNA phosphodiesterase 1 (TDP1): qHTS in cells in presence of CPT | Potency, µM (highest dose often 46.2 µM), inactives show at the top dose activity change, negative = growth inhibition, actives largely listed as inhibitors | chicken DT40 Tdp1-/-;hTDP1 cells + 20 nM CPT, ATP luminescence, 48 h | actives 12% (n = 420,000); also: potency is read from the fitted curve at half-maximal effect; nearly all actives have a fitted effect of over 55% in size
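Cell growth measured by CellTiter-Glo luminescence after a minimum 48 h, 37 C compound exposure with 20 nM CPT in Tdp1-knockout DT40 cells stably expressing hTDP1, seeded 400/well; qHTS titration format.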
TDP1 cell noCPT = qHTS for Inhibitors of human tyrosyl-DNA phosphodiesterase 1 (TDP1): qHTS in cells in absence of CPT. actives 15% (n = 420,000). Potency, µM (doses to about 46.2 µM), for inactives: at the top dose activity change, negative = growth inhibition, usual class: inhibitors. AID 686978, 2013. DT40 Tdp1-/- hTDP1 cells, no CPT, ATP luminescence, 48 h; also: potency is read from the fitted curve at half-maximal effect; nearly all actives have a fitted effect of over 55% in size
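Luminescent ATP content (CellTiter-Glo) served as the growth readout. Knockout chicken DT40 cells expressing human TDP1 were exposed to compounds without camptothecin for a minimum 48 hr at 37 °C.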
ELG1 DNA repair = qHTS screen for small molecules that inhibit ELG1-dependent DNA repair in human embryonic kidney (HEK293T) cells expressing luciferase-tagged ELG1 | HEK293T ELG1-luciferase reporter, luminescence, 16 h; DNA damage induced by 5-fluorouridine | Potency, µM (top dose mostly 46.1 µM), for inactives: at the highest dose activity change, negative = inhibition, usual class: inhibitors | actives 2.3% (n = 330,000); also: potency is read from the fitted curve at half-maximal effect; nearly all actives have a fitted effect of over 55% in size
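Luminescence from the luciferase reporter, measured 30 min after ONE-Glo reagent at room temperature, was the read-out. Beforehand, 2,000 cells per well were exposed for 16 hr at 37 °C to 5-fluorouridine together with compound or vehicle.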
HT1080-NT tox = qHTS for induction of synthetic lethality in tumor cells producing 2HG: qHTS for the HT-1080-NT fibrosarcoma cell line | HT-1080-NT fibrosarcoma viability, CellTiter-Glo ATP luminescence, 48 h | Potency, µM (titrated, usually from 46.1 µM), without a hit: at the highest dose activity, negative = less viability, most hits filed as cytotoxic | actives 1.6% (n = 360,000) | AID 686970, 2013;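 also: NT is the 2HG producing partner of a matched IDH1 knockdown line; potency is read from the fitted curve at half-maximal effect; 0% = DMSO-treated cells and -100% = media-only wells without cells; nearly all actives have a fitted effect of over 55% in size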
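Toxicity toward the 2HG-producing NT line was scored as %Activity, normalised to DMSO and no-cell wells, from CellTiter-Glo luminescence after 48 hours' treatment.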
The depositor's hits bear a star; [ ] = dose if it differs, or a comment. Unless noted, calls follow the shape of the dose curve; as a rule, active = well fitted curve in the direction sought with a large enough effect; inconclusive = small, poorly fitted or top-dose-only effect, or another doubt; inactive = no such curve, though single readings can be large; an effect the other way counts as inactive or inconclusive. Unless noted, % is scaled to controls: 0 for no effect and ±100 for the full control effect.

What do the screens show for `Cc1ccc(Cn2c(C)c(C(=O)NCc3ccc4c(c3)OCO4)sc2=O)cc1`?
IL1B secr inh: inconclusive; HT1080 IDH1KD tx: -0.1%; TDP1 cell CPT: inconclusive; TDP1 cell noCPT: -29.1%; HT1080-NT tox: -17.2%

Results for COC(=O)c1[nH]c2ccccc2c1CN1CCOCC1 ?
IL1B secr inh: -4.5; HT1080 IDH1KD tx: 1.3%; TDP1 cell CPT: -2.5%; TDP1 cell noCPT: 4.3%; ELG1 DNA repair: inconclusive; HT1080-NT tox: -0.6%

How did CCOc1ccc(NC(=O)Cn2c(=O)n(CC(=O)NCc3ccccc3Cl)c(=O)c3sccc32)cc1 do in these assays?
TDP1 cell CPT: 4.2%; TDP1 cell noCPT: -14.4%

How did Cc1cccc(N=Nc2c(C)c(C#N)c(O)[nH]c2=O)c1 do in these assays?
IL1B secr inh: 47.6; HT1080 IDH1KD tx: -15.8%; TDP1 cell CPT: 32.9%; TDP1 cell noCPT: 9.3%; ELG1 DNA repair: -9.0%; HT1080-NT tox: 8.1%

How did Cn1nnnc1SCCNCc1ccccc1F do in these assays?
IL1B secr inh: 2.0; HT1080 IDH1KD tx: 11.2%; TDP1 cell CPT: -14.4%; TDP1 cell noCPT: -5.8%; ELG1 DNA repair: 16.3%; HT1080-NT tox: 17.6%

How did COc1ccc(CNC(=O)C2CCN(S(=O)(=O)N3CCC4(CC3)OCCO4)CC2)c(OC)c1 do in these assays?
IL1B secr inh: -16.9; HT1080 IDH1KD tx: 16.4µM*; TDP1 cell CPT: inconclusive; TDP1 cell noCPT: -26.4%; ELG1 DNA repair: 1.3%; HT1080-NT tox: inconclusive

Results for COCC(=O)Nc1cccc(C(F)(F)F)c1 ?
IL1B secr inh: 27.8; HT1080 IDH1KD tx: -2.7%; TDP1 cell CPT: -0.1%; TDP1 cell noCPT: -17.0%; ELG1 DNA repair: 0.8%; HT1080-NT tox: -0.5%

How did Cn1nnnc1SCCCNCc1cc(Br)ccc1OCc1ccccc1 do in these assays?
TDP1 cell CPT: 23.1µM*; TDP1 cell noCPT: 10.3µM*

What do the screens show for `O=C1CSC2(C(=O)N3CCCc4cccc2c43)N1c1cccc(C(F)(F)F)c1` (stereo not drawn)?
IL1B secr inh: 5.4; HT1080 IDH1KD tx: 1.1%; TDP1 cell CPT: 20.6µM*; TDP1 cell noCPT: inconclusive; ELG1 DNA repair: -4.4%; HT1080-NT tox: -5.4%

What do the screens show for `COc1ccc2[nH]c(C(=O)N3CCN(Cc4ccccc4)CC3)cc2c1OC`?
IL1B secr inh: -28.0; HT1080 IDH1KD tx: -20.4%; TDP1 cell CPT: -1.6%; TDP1 cell noCPT: -26.9%; ELG1 DNA repair: 17.3%; HT1080-NT tox: inconclusive

What do the screens show for `Cc1cc(C)cc(-n2ccn(CC(=O)Nc3ccccc3F)c(=O)c2=O)c1`?
TDP1 cell CPT: 0.0%; TDP1 cell noCPT: -4.5%

What do the screens show for `Cn1c(SCC(=O)Nc2ccc(F)cc2)nc2c([nH]c3ccccc32)c1=O`?
IL1B secr inh: 54.5; HT1080 IDH1KD tx: 2.5%; TDP1 cell CPT: 18.4µM*; TDP1 cell noCPT: inconclusive; ELG1 DNA repair: inconclusive; HT1080-NT tox: -1.7%

What do the screens show for `Cc1cc(C)c2nc(NC(=O)c3ccc(OCC4CCCO4)cc3)sc2c1` (stereo not drawn)?
IL1B secr inh: -15.6; HT1080 IDH1KD tx: inconclusive; TDP1 cell CPT: inconclusive; TDP1 cell noCPT: 20.6µM*; ELG1 DNA repair: 6.2%; HT1080-NT tox: 0.0%

Results for CC1(C2CC2)NC(=O)N(CC(=O)N2CCN(c3ccccc3)CC2)C1=O (stereo not drawn) ?
IL1B secr inh: inconclusive; HT1080 IDH1KD tx: -3.7%; TDP1 cell CPT: -1.9%; TDP1 cell noCPT: 15.1%; ELG1 DNA repair: 5.8%; HT1080-NT tox: -3.4%

How did CC(C)Cn1nc(NC(=O)c2cccs2)c2cc3ccccc3nc21 do in these assays?
IL1B secr inh: -0.4; HT1080 IDH1KD tx: -10.0%; TDP1 cell CPT: inconclusive; TDP1 cell noCPT: 8.2µM*; ELG1 DNA repair: 20.6µM*; HT1080-NT tox: -4.5%

Results for CCCCCCCOc1ccc(CC(=O)NO)cc1 ?
TDP1 cell CPT: 10µM*; TDP1 cell noCPT: 10µM*

What do the screens show for `CC(=O)Nc1ccc(OCC(=O)N2CCC(Cc3ccccc3)CC2)cc1`?
IL1B secr inh: -52.9*; HT1080 IDH1KD tx: -1.0%; TDP1 cell CPT: 4.4%; TDP1 cell noCPT: -29.9%; ELG1 DNA repair: inconclusive; HT1080-NT tox: 0.9%

How did CCOC(=O)c1ccc(N2C(=O)c3[nH]nc(-c4ccc(OC)cc4)c3C2c2ccccc2Cl)cc1 (stereo not drawn) do in these assays?
TDP1 cell CPT: 18.4µM*; TDP1 cell noCPT: 23.1µM*

What do the screens show for `CC(=O)N1N=C(c2ccc(C)o2)CC1c1ccc(F)cc1` (stereo not drawn)?
IL1B secr inh: -1.9; HT1080 IDH1KD tx: 16.9%; TDP1 cell CPT: -15.3%; TDP1 cell noCPT: -17.8%; ELG1 DNA repair: inconclusive; HT1080-NT tox: 17.3%

How did COc1ccc(-c2oc3ccccc3c2C#Cc2cncn2C)cc1 do in these assays?
IL1B secr inh: inconclusive; HT1080 IDH1KD tx: inconclusive; TDP1 cell CPT: 16.4µM*; TDP1 cell noCPT: 18.4µM*; ELG1 DNA repair: inconclusive; HT1080-NT tox: inconclusive

Results for O=C1c2oc3ccc(Cl)cc3c(=O)c2C(c2cccc(Br)c2)N1CCO (stereo not drawn) ?
IL1B secr inh: -28.9; HT1080 IDH1KD tx: -8.5%; TDP1 cell CPT: 25.9µM*; TDP1 cell noCPT: inconclusive; ELG1 DNA repair: -17.8%; HT1080-NT tox: -2.9%

What do the screens show for `CCCCC/C=C\C/C=C\C/C=C\C/C=C\CCCC(=O)O[C@@H](CO)COC(=O)CCCCCCCCCCCCCCCCC`?
TDP1 cell CPT: 0.4%[4.12 µM]; TDP1 cell noCPT: -1.9%[4.12 µM]

How did COc1cccc(C(=O)N(Cc2cccnc2)c2nc3c(OC)ccc(C)c3s2)c1OC do in these assays?
TDP1 cell CPT: inconclusive; TDP1 cell noCPT: 23.1µM*
